# Measured values published in PubChem BioAssay (Tox21).
# Results filed as inconclusive are left out. Entries that show only a call come without a potency. Activity calls are given as the source filed them. Calls follow the shape of the full dose curve.
# Assay: qHTS assay for small molecule agonists of the antioxidant response element (ARE) signaling pathway - cell viability counter screen (AID 743203); also: nearly all actives have a fitted effect of over 55% in size
# Conditions: ARE-bla HepG2 viability, CellTiter-Glo luminescence, 16 h; series mostly up to 73.3 µM
# Source text: National Center for Advancing Translational Sciences [NCATS]
# NIH Chemical Genomics Center [NCGC]
# U.S. Environmental Protection Agency [EPA]
# National Institutes of Environmental Health Sciences [NIEHS]
# National Toxicology Program [NTP]
# U.S. Food and Drug Administration [FDA]
# Oxidative stress has been implicated in the pathogenesis of a variety of diseases ranging from cancer to neurodegeneration. The antioxidant response element (ARE) signaling pathway plays an important role in the amelioration of oxidative stress. The CellSensor ARE-bla HepG2 cell line (Invitrogen) can be used for analyzing the Nrf2/antioxidant response signaling pathway. Nrf2 (NF-E2-related factor 2) and Nrf1 are transcription factors that bind to AREs and activate these genes. The CellSensor ARE-bla Hep G2 cell line contains a beta-lactamase reporter gene under control of the Antioxidant Response Element (ARE) stably integrated into HepG2 cells. The activation of the report gene under culture conditions can be detected by fluorescence intensity. This cell line has been used to screen the Tox21 10K compound library to identify agonists that induce oxidative stress. The cytotoxicity of the Tox21 compound library against the ARE-bla cell line was tested in parallel by measuring the cell viability using CellTiter-Glo assay (Promega, Madison, WI) in the same wells.
# Tox21 Assay Protocol Summary:
# ARE-bla HepG2 cells were dispensed at 2,000 cells/5 ul/well in 1536-well white wall/solid bottom plates using a Multidrop Combi (ThermoFisher Scientific, Waltham, MA) dispenser. After the assay plates were incubated at 37C/5% CO2 for 5 hrs, 23 nL of compounds dissolved in DMSO, positive controls or DMSO only was transferred to the assay plate by a pintool work station (Kalypsys, San Diego, CA). The plates were incubated at 37C/5% CO2 for 16 hrs, followed by addition of 4 ul/well of CellTiter-Glo reagent into the assay plates using a Flying Reagent Dispenser (Aurora Discovery, San Diego, CA). After 30 min incubation at room temperature, the luminescence intensity in the assay plates was measured using a ViewLux (PerkinElmer, Shelton, CT) plate reader.
# Potency is read from the fitted curve at half-maximal effect.
row,Structure (SMILES),Potency
1,CC(C)=CCC1C(=O)N(c2ccccc2)N(c2ccccc2)C1=O,inactive
2,CCCCN(CCN(CCCC)C(=O)N1CCOCC1)C(=O)N1CCOCC1,inactive
3,O=C(O)CCC(=O)C(=O)O,inactive
4,CCCCCCCCCCCCCCN(CCO)CCO,61.1 µM (active)
5,CO[C@]1(NC(=O)CSC(F)F)C(=O)N2C(C(=O)O)=C(CSc3nnnn3CCO)CO[C@H]21,inactive
6,C=CC(=O)[O-].C=CC(=O)[O-].[Zn+2],inactive
7,C=C1c2cccc(O)c2C(O)=C2C(=O)[C@]3(O)C(O)=C(C(N)=O)C(=O)[C@@H](N(C)C)[C@@H]3[C@@H](O)[C@H]12,inactive
8,CC(C)(O)c1ccc(CNC(=O)c2cccnc2Oc2ccc3nonc3c2)cc1,inactive
9,Cc1c(C)c2c(c(C)c1OC(=O)CCC(=O)OCCO)CC[C@@](C)(CCC[C@H](C)CCC[C@H](C)CCCC(C)C)O2,inactive
10,CC1=C(CC=O)C(C)(C)CCC1,inactive
11,CC(=O)c1cc2ccccc2s1,inactive
12,CC(=O)Nc1ccc(C)cc1C,inactive
13,NC1[C@H]2CN(c3nc4c(cc3F)c(=O)c(C(=O)O)cn4-c3ccc(F)cc3F)C[C@@H]12 (stereo not given in full),inactive
14,C/C=C\C/C=C/CCCCCCCCOC(C)=O,inactive
15,C[C@H]1C[C@H](O)c2ccsc2S1(=O)=O,inactive
16,CN1C(C(=O)Nc2ccccn2)=C(O)c2sccc2S1(=O)=O,inactive
17,CCC=CC#N,inactive
18,Brc1cc(Br)c(Oc2cc(Br)c(Br)cc2Br)cc1Br,inactive
19,CCOC(=O)c1ccc(C#Cc2ccc3c(c2)C(C)(C)CCS3)nc1,inactive
20,O=[N+]([O-])c1ccc(Nc2ccc(Nc3ccccc3)c(S(=O)(=O)O)c2)c([N+](=O)[O-])c1,inactive

row,Structure (SMILES),Potency
1,CCCCOc1ccc(OCCCN2CCOCC2)cc1,inactive
2,CCCCCCCCN,inactive
3,C[C@@]12CCC[C@H]1[C@@H]1CC[C@H]3C[C@@H](O)CC[C@]3(C)[C@H]1CC2,inactive
4,c1ccc(C[n+]2cccc3ccccc32)cc1,inactive
5,CCN(CC)CCNC(=O)COc1ccc(OC)cc1,inactive
6,C=C(C)[C@@H]1CCC2=CCC[C@@H](C)[C@]2(C)C1,inactive
7,CC(CO)CO,inactive
8,CC(CN(C)C)C(C)(O)Cc1ccc(Cl)cc1 (stereo not given),inactive
9,CC(=O)OCC(=O)NCCCOc1cccc(CN2CCCCC2)c1,inactive
10,CN1CCCN=C1COC(=O)C(O)(c1ccccc1)C1CCCCC1 (stereo not given),inactive
11,CCCCCCCC/C=C\CCCCCCCCO,inactive
12,CCCCCCC(C)(C)C(=O)O,inactive
13,O=C1Cc2cc(Cl)ccc2N1,inactive
14,CC1(CN2CCC(n3c(=O)[nH]c4ccccc43)CC2)OCc2ccccc2-n2cccc21 (stereo not given),33.5 µM (active)
15,C=C1CCC2CC1C2(C)C (stereo not given),inactive
16,C=C(C)C(=O)OCCOCCOC(=O)C(=C)C,inactive
17,C1COC1,inactive
18,O=c1c(O)c(-c2ccc(O)cc2)oc2cc(O)cc(O)c12,inactive
19,Oc1cccc(Nc2ccccc2)c1,inactive
20,CCOC(C)=O,inactive
